Usually inhibition stands for the drop in the measured response relative to a control, in per cent.

Hit rate of the full screen: of about 320,000 compounds, about 1,300 (0.41%) were called active. The entries come from a sample that favours actives as a whole. A number with no mark means an inactive call.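 How the source made its calls: active means percent inhibition above the average of all tested compounds plus 3 SD, set per screening campaign (cut at about 16% in these data); inactive means the rest.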

Insulin-degrading enzyme (Homo sapiens), sequence (P14735 whole entry, looked up): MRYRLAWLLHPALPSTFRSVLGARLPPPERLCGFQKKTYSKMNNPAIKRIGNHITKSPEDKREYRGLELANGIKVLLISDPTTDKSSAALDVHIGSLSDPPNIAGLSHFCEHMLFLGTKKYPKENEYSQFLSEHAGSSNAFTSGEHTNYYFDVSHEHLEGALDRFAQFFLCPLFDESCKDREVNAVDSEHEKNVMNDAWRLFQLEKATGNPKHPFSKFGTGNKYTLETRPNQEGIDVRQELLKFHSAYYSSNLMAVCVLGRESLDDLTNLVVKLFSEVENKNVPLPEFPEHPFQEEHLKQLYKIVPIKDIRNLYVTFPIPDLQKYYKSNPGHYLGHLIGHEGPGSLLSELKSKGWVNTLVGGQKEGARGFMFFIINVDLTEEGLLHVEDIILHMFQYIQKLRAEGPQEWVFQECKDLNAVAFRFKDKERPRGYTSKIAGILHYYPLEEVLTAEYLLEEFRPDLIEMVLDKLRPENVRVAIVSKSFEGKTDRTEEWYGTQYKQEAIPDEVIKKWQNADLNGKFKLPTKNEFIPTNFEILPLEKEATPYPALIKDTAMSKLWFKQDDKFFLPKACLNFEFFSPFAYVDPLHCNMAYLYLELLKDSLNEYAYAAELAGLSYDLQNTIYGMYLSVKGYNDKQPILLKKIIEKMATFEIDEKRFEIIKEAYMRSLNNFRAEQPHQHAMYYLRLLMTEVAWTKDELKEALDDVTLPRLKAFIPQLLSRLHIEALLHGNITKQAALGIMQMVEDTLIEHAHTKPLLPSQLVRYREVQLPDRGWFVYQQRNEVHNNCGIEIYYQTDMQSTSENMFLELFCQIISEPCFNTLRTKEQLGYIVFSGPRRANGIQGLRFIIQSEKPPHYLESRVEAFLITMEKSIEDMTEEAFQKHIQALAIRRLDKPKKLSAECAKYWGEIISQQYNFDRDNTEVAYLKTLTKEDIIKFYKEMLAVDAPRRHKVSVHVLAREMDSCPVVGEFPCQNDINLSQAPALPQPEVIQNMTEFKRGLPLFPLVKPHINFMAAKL

The assay concerns the target Insulin-degrading enzyme (Homo sapiens) (UniProt P14735). As to the kind of experiment: cellular IDE Abeta-cleavage inhibition – fluorescence polarization, HEK cells, FAbetaB substrate, primary screen (AID 434962).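 Further: IDE supplied by intact live HEK cells; FP after avidin binding of uncleaved biotin substrate so inhibition keeps polarization high; 0% = DMSO wells and 100% = 60 µM reference IDE inhibitor Ii1.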 To be noted: at 5.59 µM, hits give high values.
For `CCN(CC)C(=O)CSC(Nc1cccc(F)c1)=C(C#N)C#N`, the inhibition was 31.4% (active).
For the compound `COc1cccc(OC)c1C(=O)Nc1sc2c(c1C(N)=O)CCCC2`, the inhibition was 0.41%.
`N#CC1=C(N)Oc2c(ccc3cccnc23)C1c1ccncc1` (stereo not drawn): the inhibition is 0.4%.
On to `O=C(/C=C/c1ccc(OCc2c(F)cccc2Cl)cc1)N1CCOCC1`, for which the inhibition was 21.1% (active).
For `CC1C(=O)Nc2ccc(S(=O)(=O)N3CCN(c4ccccc4F)CC3)cc2NC1=O` (stereo not drawn), the inhibition was 1.3%.
Regarding `CCCCN(C(=O)CSCC(=O)Nc1ccc(OC)cc1)c1c(N)n(CCC)c(=O)[nH]c1=O`, the inhibition was -1.31%.
In the case of `O=C(/C=C/c1ccccc1)Oc1coc(CSc2ncccn2)cc1=O`, the inhibition is 4.39%.
Under `CCCc1cc(=O)oc2c(C)c(OCC(=O)N3CCC(C(=O)O)CC3)ccc12` stands 0.15%.
`O=[N+]([O-])c1c(NCCO)cc(Sc2nc3ccccc3s2)c2nonc12`: the inhibition was 21.8% (active).
Take `O=C(Nc1ccc(Sc2ccc(Br)cc2)cc1)c1ccco1`: the inhibition was 17.8% (active).
For the compound `C=CCOc1ccccc1NC(=O)CN1C(=O)CNC1=O`, the inhibition was -0.94%.
With `CS(=O)(=O)N(Cc1ccc(Cl)cc1)c1ccc(C(=O)NCCSCc2ccco2)cc1`, the inhibition was 2.58%.
As for `CCCC(=O)Nc1c(O)c2ccccc2[nH]c1=O`, the inhibition is 20.6% (active).
Take `COC(=O)Nc1ccc(S(=O)(=O)Nc2cc(OC)nc(OC)n2)cc1`: the inhibition is 0.87%.
In the case of `Nc1nc(Br)c2ccccc2c1-c1ccc(F)cc1`, the inhibition is -4.68%.
The value for `COc1ccc2c(c1)c1nc3n(c(=O)c1n2CC(=O)Nc1ccccc1)CCS3` was -0.03%.
For `CN(C)/C=C/C(=O)c1cnc2sccn2c1=O`, the inhibition is -1.17%.
As for `COc1cccc(CNC(=O)Cn2c(=O)oc3cc(S(=O)(=O)N4CCCCC4)ccc32)c1`, the inhibition is 4.33%.
Under `COc1ccc(C2C=C(c3ccc(Br)cc3)Nc3nc(NS(C)(=O)=O)nn32)cc1` (stereo not drawn) stands 76.7% (active); under `CC1(C)Cc2cccc(OCC(N)=O)c2O1`, -2.75%; under `COc1ccccc1N(C)C(=O)c1cc(S(=O)(=O)N2CCc3ccccc32)cn1C`, -0.28%.
For the compound `CCOc1ccccc1Nc1nnc(SCC(=O)Nc2cc(C)on2)s1`, the inhibition is 3.25%.
On to `O=C(CSc1nnc(CNC(=O)c2ccc(F)cc2)o1)Nc1ccc2c(c1)OCO2`, for which the inhibition was 1.15%.
The value for `CCOC(=O)c1csc(NC(=O)c2ccc(S(=O)(=O)N3CCCC3)cc2)n1` was 0.72%; that for `CCC(C)(C)NC(=O)CN(C(=O)CCC(=O)Nc1nccs1)c1ccc2c(c1)OCO2` was -1.66%.
For the compound `C/C(=C/c1ccccc1)C(=O)N1CCN(c2ccccc2)CC1`, the inhibition is -2.17%.
As to `Cc1nn(C)cc1C(=O)Nc1ccccc1Br`, the inhibition is 2.37%.
As for `COc1ccccc1-c1n[nH]c2c1[C@H](C)CC[C@H]2C(C)C`, the inhibition is 0.94%.
With `O=C(COc1ccc(S(=O)(=O)N2CCOCC2)cc1Cl)N1CCOCC1`, the inhibition is 0.54%.
Take `COc1ccc(Br)cc1C(=O)Nc1cccc(C)c1C`: the inhibition was 2.56%.
Regarding `CNC(=O)c1ccsc1NC(=O)c1ccc(S(=O)(=O)N2CCOCC2)cc1`, the inhibition was 6.05%.
Under `Cc1ccccc1NC(=O)c1nn(-c2ccc(F)c(F)c2)ccc1=O` stands -4.03%; under `CCOc1ccc(C2=CC(c3ccccc3)n3ncnc3N2)cc1` (stereo not drawn), 7.53%.

Source of the values: PubChem BioAssay AID434962 (The Scripps Research Institute Molecular Screening Center, 2010).
